An excerpt weighted towards active compounds, which were near 14% of everything screened.
USP10 inh: inhibitors of human USP10 deubiquitinase | purified USP10, Ub-rhodamine fluorescence, 60 min | inhibition, % at 20 µM | Ubiquitin carboxyl-terminal hydrolase 10 (Homo sapiens), Q14694 | hit rate 1.1% among 47,000 | AID 1645856, 2021
USP30 inh: inhibitors of human USP30 deubiquitinase. hit rate 5.3% among 47,000. AID 1645860, 2021. purified USP30, Ub-rhodamine cleavage fluorescence. inhibition, % at 25 µM. Ubiquitin carboxyl-terminal hydrolase 30 (Homo sapiens), Q70CQ3
USP8 block: inhibitors of human USP8 deubiquitinase; inhibition, % at 20 µM; hit rate 4.2% among 47,000; AID 1645853, 2021; purified USP8, Ub-rhodamine cleavage fluorescence, 30 min; Ubiquitin carboxyl-terminal hydrolase 8 (Homo sapiens), P40818
USP28 inh: inhibitors of human USP28 deubiquitinase; Ubiquitin carboxyl-terminal hydrolase 28 (Homo sapiens), Q96RU2; purified USP28, Ub-rhodamine cleavage fluorescence, 30 min; inhibition, % at 25 µM; hit rate 3% among 47,000; AID 1645857, 2021
USP17 block: inhibitors of human USP17 deubiquitinase; purified USP17, Ub-rhodamine cleavage fluorescence, 3 h; hit rate 6.5% among 47,000; inhibition, % at 50 µM; Ubiquitin carboxyl-terminal hydrolase 17-like protein 5 (Homo sapiens), A8MUK1
Numbers without * were called inactive; i = inactive; . = no result given. Rule as the data show it: active = inhibition above about 30%; inactive = the rest.

SMILES | USP10 inh | USP30 inh | USP8 block | USP28 inh | USP17 block
Cc1nn(Cc2ccccc2)c2sc(C(=O)NCCCN3CCOCC3)cc12 | 2.3 | 0.0 | -6.0 | -4.7 | -14.3
COc1ncc(CN2CCc3nc(-c4cccnc4)[nH]c(=O)c3C2)cn1 | -0.1 | -8.4 | 24.7 | 0.1 | -2.2
O=S(=O)(c1ccc2c(c1)OCCO2)N(Cc1ccccc1)Cc1nnc(-c2ccccc2)o1 | 2.7 | 74.3* | 14.8 | 23.4 | .
Cc1cc(-c2ccc(S(=O)(=O)Nc3ccc(Cl)cn3)s2)on1 | 3.4 | -206.4 | 1.4 | -23.3 | -9.7
O=C1N(Cc2cccc(Cl)c2)CCN1c1ccc2c(c1)CCC2 | 11.9 | 14.2 | 9.7 | 60.8* | 20.2
COc1ccccc1CNC(=O)CS(=O)(=O)Cc1nc(-c2ccccc2F)oc1C | 3.9 | 15.8 | 26.8 | 15.1 | 57.9*
O=C(O)CC(NC(=O)c1cnn(Cc2ccccc2)c1)c1ccccc1 (centres undefined) | -2.5 | 4.7 | -9.1 | -14.1 | -5.9
Nc1nn(-c2ccccc2)cc1-c1cccs1 | -7.1 | -19.8 | 35.9* | -2.3 | -2.9
Cc1ccccc1CNC(=O)c1cccc(-c2cnc(N3CCCC3)nc2)c1 | -3.4 | 32.4* | 5.9 | 8.4 | 4.6
COc1ccc(CCNC(=O)C(=O)c2c(C)n(C)c3ccccc23)cc1OC | 0.0 | 0.5 | -80.9 | 5.2 | 47.6*
O=C(Cn1cccc1-c1nnc(-c2ccccc2)o1)N1CCC2(CC1)OCCO2 | 0.0 | 0.0 | 16.3 | 7.3 | 3.1
Cc1ccccc1OCCC(=O)N1CCc2nnc(C3CCN(C)CC3)n2CC1 | 0.9 | 17.5 | 11.6 | 1.8 | 11.5
CCOc1ccccc1NC(=O)Cn1c(=O)n(CCC(=O)NCCc2ccc(OC)c(OC)c2)c(=O)c2ccccc21 | 12.9 | 20.5 | 22.2 | 16.1 | 14.1
CC(=O)N[C@@]12CN(C)CC[C@@H]1[C@@H](c1ccccc1)N(C(=O)C1(c3ccccc3)CCCC1)C2 | 1.5 | 15.2 | 17.6 | 7.0 | -4.2
c1ccc(-n2c(SCCc3ccncc3)nnc2N2CCOCC2)cc1 | -0.7 | 42.0* | 15.9 | 11.2 | 19.3
COc1ccc(CNC(=O)C2CCCN(S(=O)(=O)Cc3ccc(Cl)cc3)C2)cc1 (centres undefined) | 5.7 | 47.0* | 24.8 | 27.1 | 13.8
Cn1ccc2ccn(Cc3nc(-c4ccccn4)no3)c(=O)c21 | -3.8 | 1.5 | 15.3 | 15.5 | 2.1
CCN1CCN(c2ncc3c(=O)n(CCc4ccccc4)ccc3n2)CC1 | 0.1 | 39.0* | 15.7 | 11.5 | 25.5
O=C(O)c1c(CNCCc2c[nH]c3ccccc23)c2ccccc2n1Cc1ccc(F)cc1 | -4.6 | -20.2 | -14.5 | -1.4 | 12.8
O=C(CCC(=O)N1CCN(C(=O)c2cnn3ccccc23)CC1)c1ccccc1 | -3.0 | -26.5 | -6.7 | -9.8 | 0.7
CCN(CC)C(=O)[C@@]1(c2ccccc2)C[C@H]1COc1ccc(C)cc1 | 4.6 | 28.9 | 20.2 | 24.8 | 30.3*
CCCN1Cc2cccc(C(=O)NCc3ccc4c(c3)OCO4)c2C1=O | -2.6 | 15.7 | 8.1 | 35.3* | 8.2
O=C(Nc1nc2c(s1)CN(C(=O)c1ccco1)CC2)C1CCCO1 (centres undefined) | -6.2 | -83.3 | -9.2 | -18.8 | -35.0
Fc1ccc(Cc2nc(-c3ccnc(N4CCCC4)c3)no2)cc1 | 3.2 | 0.5 | -4.8 | 47.9* | -9.4
O=C(Cc1cccc(Cl)c1)Nc1cc(-c2ccccn2)no1 | 6.7 | -15.9 | -3.7 | 0.3 | -8.9
SMILES | USP10 inh | USP30 inh | USP8 block | USP28 inh | USP17 block
CC1CCN(S(=O)(=O)c2cn(CC(=O)N(C)Cc3ccccc3)cn2)CC1 | -0.6 | 20.9 | 12.2 | 12.2 | 6.8
COc1ccc(CCNC(=O)CCn2c(=O)c3ccccc3n(Cc3ccc(C)cc3)c2=O)cc1OC | 4.7 | 64.4* | 20.9 | 13.9 | 43.3*
CCN1C(=O)c2cc(NC(=O)c3ccc(F)cc3)ccc2Oc2ccccc21 | 7.6 | 23.3 | 18.6 | 44.7* | 13.9
CCc1ccc(NC(=O)Cc2nnc3cc(-c4nc(C)no4)ccn23)cc1 | 55.5* | 22.3 | 83.9* | 30.5* | 54.7*
CCOc1ccccc1NC(=O)Cn1c(=O)n(CCCC(=O)NC2CCN(Cc3ccccc3)CC2)c(=O)c2ccccc21 | 2.1 | 11.3 | -37.6 | 4.8 | 0.4
Cc1ccc(C2CC(=O)c3cnc(NC(=O)c4ccc(Cl)cc4)nc3C2)cc1 (centres undefined) | 7.1 | 42.9* | 10.4 | 9.9 | 15.7
CC1=CN2C(=N)/C(=C/c3cn(Cc4ccc(Cl)cc4)c4ccccc34)C(=O)N=C2S1 | -9.4 | i | -96.9 | -274.4 | -186.4
Nc1c(-c2nc(-c3ccc4c(c3)OCO4)cs2)nnn1-c1ccccc1 | -1.1 | 15.3 | 33.6* | 7.3 | 64.9*
CCCCCCCC/C=C\CCCCCCCC(=O)O | 12.7 | 16.7 | 3.8 | 2.4 | 22.3
CC1(C)Oc2ccc(C#N)cc2[C@H](N2CCCC2=O)[C@H]1O | -0.3 | -18.5 | 3.2 | -6.3 | -13.3
CCNC(=O)c1nc(-c2ccc(N3CCCCCC3)cc2)no1 | -0.3 | -1.4 | 7.2 | -14.8 | 19.3
CCn1ccc(C(=O)N2CC[C@H]3[C@H]2CCCCC(=O)N3Cc2cccc(C(F)(F)F)c2)n1 | -1.4 | 0.0 | -5.5 | -9.7 | -6.4
Cc1cc(-c2ccc(S(=O)(=O)N3CCc4ccccc43)s2)on1 | -7.6 | 0.0 | 12.1 | 3.8 | 1.7
COc1ccc(NS(=O)(=O)/C=C/c2ccc(OC)c(OC)c2)cc1 | -0.1 | 14.3 | 16.1 | 6.3 | -2.3
Cc1c(C)n(C)c2ccc(C(=O)NC3CCN(Cc4ccccc4)CC3)cc12 | -5.4 | -33.2 | -50.3 | 35.2* | 0.0
CC1CCc2nc(NC(=O)C(c3ccccc3)c3ccccc3)sc2C1 (centres undefined) | 13.2 | -12.6 | -4.3 | 0.3 | .
CC(Oc1ccc(F)cc1)C(=O)Nc1ccc2nsnc2c1 (centres undefined) | 2.7 | -2.1 | 83.5* | 25.4 | 34.1*
Cc1ccc(CNC(=O)CCCCCn2c(=O)c3sccc3n(CC(=O)c3ccc(Cl)cc3)c2=O)cc1 | -4.4 | -35.8 | 8.2 | 2.6 | -3.0
O=C(Nc1ccccc1)c1noc2c1CCc1sccc1-2 | 4.7 | 3.8 | 3.8 | 19.2 | 36.8*
O=C(Cn1c(CN2CCCCC2)nc2sc3c(c2c1=O)CCCC3)N1CCc2ccccc21 | -5.5 | -324.9 | -19.6 | -104.6 | 3.8
Cc1cccc2[nH]c3c(N4CCN(C/C=C/c5ccccc5)CC4)ncnc3c12 | 7.2 | -29.9 | 9.7 | -0.5 | -5.4
Cc1sc2c(=O)n(C(C)C)cnc2c1C(=O)NCc1ccccc1 | -3.0 | -108.0 | -15.2 | -15.0 | 0.0

Source: PubChem BioAssay
